Tau fibril ThT: blocks human tau fibril formation measured by thioflavin T; recombinant tau K18 P301L, heparin-induced fibrillization, ThT fluorescence; hit rate 2.1% among 270,000; Potency, µM (highest dose often 57.4 µM), most hits filed as inhibitors; AID 1460; note: nearly all actives have a fitted effect of over 55% in size
Target sequence (P10636 561-689 P618L limits assumed): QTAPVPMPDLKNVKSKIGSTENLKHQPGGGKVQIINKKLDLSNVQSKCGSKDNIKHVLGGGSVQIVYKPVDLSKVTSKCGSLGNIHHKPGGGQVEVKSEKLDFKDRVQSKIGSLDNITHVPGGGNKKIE
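In this qHTS, human K18 P301L tau is incubated with compound and heparin for 6 hr at 37 C, and Thioflavin T fluorescence then reports fibril load.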
Tau fluor cs: counter-screen for tau fibril formation inhibitors. tau K18 P301L (four-repeat tau fragment) Alexa594 fluorescence, heparin fibrillization. Potency, µM (doses to about 57.7 µM). hit rate 0.93% among 280,000; note: nearly all actives have a fitted effect of over 55% in size
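Human K18 P301L tau (15 uM unlabeled plus 0.24 uM Alexa 594-labeled, final) in 100 mM sodium acetate pH 7 was mixed with compound and 20 uM heparin and incubated 6 hr at 37 C.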
Tau fibril FP: tau fibrillization inhibition (FP) | P10636 | K18 P301L tau heparin fibrillization, Alexa594 FP, 6 h | Potency, µM (doses to about 57.7 µM), most hits filed as inhibitors | hit rate 0.39% among 280,000 | AID 1468; note: nearly all actives have a fitted effect of over 55% in size
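Steps: dispense K18 P301L tau (15 uM plus 0.24 uM Alexa 594 tracer, final) in pH 7 sodium acetate; add compound; add heparin (20 uM final); incubate 6 hr, 37 C; add ThT (30 uM final); after 1 hr ambient, read FP.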
FBPA coupling cs: coupling enzyme interference in Giardia aldolase counter-screen; coupling enzyme system counterscreen, AmpLite Red fluorescence; activity change, negative = inhibition, % at 58.2 µM, hits read low; hit rate 0.67% among 290,000; AID 2472; in the data active = activity change below about -30%
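Counterscreen of the coupled detection system alone, without aldolase: glyceraldehyde-3-phosphate coupling enzymes plus AmpLite Red readout. Compounds at 57.5 uM final, 10 min RT preincubation, 20 min RT reaction, fluorescence 525/598 nm.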
Sfp PPTase inh: Sfp phosphopantetheinyl transferase inhibition | Biochemical Sfp PPTase activity, qHTS | hit rate 3.5% among 310,000 | Potency, µM, most hits filed as inhibitors | Q9F4F7 | AID 1490;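 note: the enzyme is Sfp with the accession as filed and its product quenches rhodamine fluorescence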
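Sfp 15 nM + cpd, 15 min RT; start w/ rhodamine-CoA 5 uM, BHQ-2-YbbR 12.5 uM (final); 50 mM Hepes pH 7.6, 10 mM MgCl2, 0.01% NP-40, 0.01% BSA; read 525/598 nm at 0 and 30 min.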
Each line names hits and unclear results; the compound was inactive in the other large screens; [ ] = another dose, or the depositor's remark. In the library only some 5.2% were active in any assay of this set; here they are far more common. Unless noted, calls come from the whole dose curve; as a rule, active = well fitted curve in the direction sought with a large enough effect; inconclusive = small, poorly fitted or top-dose-only effect, or another doubt; inactive = no such curve, though single readings can be large; an effect the other way counts as inactive or inconclusive.

Cc1cc(C)c2cc(CN(Cc3ccco3)C(=S)NCC3CCCO3)c(=O)[nH]c2c1 (stereo not drawn)	Tau fibril ThT inconclusive, Sfp PPTase inh 20µM
O=C(CSc1nc2c([nH]c3ccccc32)c(=O)n1-c1ccc(F)cc1)N1CCc2ccccc21	none (no result: FBPA coupling cs, Sfp PPTase inh)
COc1cc(C2Nc3cccc4cccc(c34)N2)ccc1O	Sfp PPTase inh 45µM (no result: Tau fibril ThT, Tau fluor cs, Tau fibril FP)
CC(=O)OC[C@@H]1O[C@H](C/C=N\O[C@@H](C)c2cn([C@H](CO)Cc3ccccc3)nn2)C=C[C@@H]1OC(C)=O	none
CCC(=O)N1c2ccc(S(=O)(=O)N3CCCCCC3)cc2CC1C (stereo not drawn)	none (no result: FBPA coupling cs, Sfp PPTase inh)
Nc1nc2ccc([N+](=O)[O-])c(N)c2s1	Tau fibril ThT 11µM, Tau fluor cs inconclusive, Tau fibril FP inconclusive, Sfp PPTase inh 89µM
O=c1[nH]c2cc3c(cc2cc1CN(Cc1cccs1)Cc1nnnn1Cc1ccco1)OCCO3	Tau fibril ThT inconclusive, Tau fibril FP inconclusive, Sfp PPTase inh 20µM
Cc1cccc2sc(NNC(=O)C3COc4ccccc4O3)nc12 (stereo not drawn)	Tau fibril ThT inconclusive, Sfp PPTase inh 32µM
COCC(C)N1C(=O)Cc2c1nc(N)c1c(N)nc(N3CCN(c4ccccc4F)CC3)c(C#N)c21 (stereo not drawn)	Tau fibril ThT 25.1µM, Tau fluor cs inconclusive, Tau fibril FP inconclusive
CCN1/C(=C/C(=O)c2ccco2)Sc2ccccc21	Sfp PPTase inh 50.1µM
N#C/C(=C\c1ccc(O)c(Br)c1)C(=O)NCc1ccccc1	none
Cc1cccc(NC(=O)CN2C(=O)N/C(=C\c3cccn3-c3cccc(C(=O)O)c3)C2=O)c1	Sfp PPTase inh 50µM
COc1ccccc1C(=O)Nc1ccc(C(=O)OCc2cc(=O)n3nc(C4CC4)sc3n2)cc1	none (no result: FBPA coupling cs, Sfp PPTase inh)
CCN(CC)c1ccc(NC(=O)CCc2nc3cccnc3n2Cc2cccs2)c(C)c1	none (no result: FBPA coupling cs, Sfp PPTase inh)
CC1(C)CC(=O)C2=C(C1)NC(SCC(=O)Nc1ccccc1)=C(C#N)C21CCCCC1	Tau fluor cs inconclusive, Tau fibril FP inconclusive
CCOC(=S)SCC(=O)Nc1nccs1	Tau fibril ThT inconclusive, Sfp PPTase inh 70.8µM
O=S(=O)(c1ccc(Cl)cc1)c1nc(-c2ccccc2Br)oc1N1CCOCC1	none (no result: FBPA coupling cs, Sfp PPTase inh)
Cc1coc2cc3oc(=O)c(CC(=O)NCc4ccccc4)c(C)c3cc12	none (no result: FBPA coupling cs, Sfp PPTase inh)
Oc1ccc(N2CCN(c3nc(-c4cccs4)nc4ccccc34)CC2)cc1	Tau fluor cs 14µM[quencher], Sfp PPTase inh inconclusive (no result: Tau fibril ThT)
CCOC(=O)c1c(-c2ccc(F)cc2)csc1NC(=O)C1CC=CCC1C(=O)O (stereo not drawn)	Sfp PPTase inh 40µM
N#Cc1cnc(SCCc2ccccc2)nc1N	none
O=C(/C=C/c1ccccc1Cl)Nc1cccc(S(=O)(=O)NC2=NCCCCC2)c1	Tau fluor cs 14.1µM[quencher], Tau fibril FP inconclusive
CC(=O)c1c(O)ccc2c(-c3ccccc3)cc(=O)oc12	none
CC(=O)N1C(=O)/C(=C2\SC(=S)N(NS(=O)(=O)c3ccc(C)cc3)C2=O)c2ccccc21	Tau fibril ThT 14µM, Tau fluor cs inconclusive, Tau fibril FP inconclusive, Sfp PPTase inh 45µM
Cc1nnc(C)n1/N=C/c1ccc(-c2ccccc2Cl)o1	none (no result: Tau fibril ThT, Tau fluor cs, Tau fibril FP)
CCCc1c(C)[nH]c2ccc(C(=O)O)cc2c1=S	Sfp PPTase inh 25µM (no result: Tau fibril ThT)
O=C(O)CSc1c(-c2ccccc2)c2cc(Cl)ccc2[nH]c1=O	Tau fibril FP inconclusive, Sfp PPTase inh 70.8µM
N#Cc1nc(NCCO)nc(Nc2ccccc2)n1	none (no result: Tau fibril ThT, Tau fluor cs, Tau fibril FP, Sfp PPTase inh)
CCN(CC)C(=O)C1CCN(c2ncnc3c2cnn3-c2ccc(C)cc2C)CC1	Sfp PPTase inh 56µM
COc1ccc(-c2nc3c(Br)c(N)c(Br)cc3o2)cc1	Tau fibril ThT inconclusive, Sfp PPTase inh 22.4µM
CN(C)/N=C/C=C1\CC/C(=C\c2ccc(Br)cc2)C1=O	Tau fibril ThT 0.89µM, Tau fluor cs inconclusive
COc1ccc(/C=N\N2CCN(Cc3ccccc3Cl)CC2)cc1	Sfp PPTase inh 79µM (no result: Tau fibril ThT, Tau fluor cs, Tau fibril FP)
Cc1ccccc1NC(=O)CCn1nc(-c2ccccc2)c2ccccc2c1=O	none (no result: FBPA coupling cs, Sfp PPTase inh)
COc1ccccc1OCCN1C(=O)S/C(=C\c2ccco2)C1=O	Tau fibril ThT inconclusive
O=C(CSc1n[nH]c(-c2ccc(F)cc2)n1)N1CCN(c2ccc(F)cc2)CC1	Tau fibril ThT inconclusive (no result: FBPA coupling cs, Sfp PPTase inh)
O=C1S/C(=C\c2cccs2)C(=O)N1c1ccc(O)cc1	none (no result: Tau fibril ThT, Tau fluor cs, Tau fibril FP)
Nc1nn2c(-c3ccccc3)cc(=O)[nH]c2c1N=Nc1ccc(O)cc1	Sfp PPTase inh inconclusive
